Data on 93 compounds can be found in PubChem BioAssay AID488847 (NMMLSC, 2010).

Molecules are shown by their SMILES. Values joined by “and” are separate entries in the source; they are usually repeats but may differ in a detail not shown here. Equal entries are not always repeated. Among all 330,000 compounds or so, about 1,900 (0.58%) were called active. This is one part of a sample in which actives are shown more often than they occur.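 How the source made its calls: active means inhibition of aptamer binding above 40%, roughly 3 SD of noise, on plates passing a quality check; inactive means the rest.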 Some structures have more than one record in an assay (separate samples or runs), and their calls can disagree.

The target of the assay is Beta-adrenergic receptor kinase 1 (Homo sapiens) (UniProt P25098). The assay is described as follows: compounds blocking aptamer binding on GRK2 – biochemical, human GRK2, bead flow cytometry, HTS, primary screen (AID 488847).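 Further: median bead fluorescence of bound FAM aptamer so fluorescent compounds give negative values.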 The note with it: FAM-aptamer displacement from GRK2, at 10 µM, stronger effect = higher value. A general note: A flow cytometer gives signals particle by particle.
Sequence of Beta-adrenergic receptor kinase 1 (Homo sapiens) (P25098 whole entry, looked up): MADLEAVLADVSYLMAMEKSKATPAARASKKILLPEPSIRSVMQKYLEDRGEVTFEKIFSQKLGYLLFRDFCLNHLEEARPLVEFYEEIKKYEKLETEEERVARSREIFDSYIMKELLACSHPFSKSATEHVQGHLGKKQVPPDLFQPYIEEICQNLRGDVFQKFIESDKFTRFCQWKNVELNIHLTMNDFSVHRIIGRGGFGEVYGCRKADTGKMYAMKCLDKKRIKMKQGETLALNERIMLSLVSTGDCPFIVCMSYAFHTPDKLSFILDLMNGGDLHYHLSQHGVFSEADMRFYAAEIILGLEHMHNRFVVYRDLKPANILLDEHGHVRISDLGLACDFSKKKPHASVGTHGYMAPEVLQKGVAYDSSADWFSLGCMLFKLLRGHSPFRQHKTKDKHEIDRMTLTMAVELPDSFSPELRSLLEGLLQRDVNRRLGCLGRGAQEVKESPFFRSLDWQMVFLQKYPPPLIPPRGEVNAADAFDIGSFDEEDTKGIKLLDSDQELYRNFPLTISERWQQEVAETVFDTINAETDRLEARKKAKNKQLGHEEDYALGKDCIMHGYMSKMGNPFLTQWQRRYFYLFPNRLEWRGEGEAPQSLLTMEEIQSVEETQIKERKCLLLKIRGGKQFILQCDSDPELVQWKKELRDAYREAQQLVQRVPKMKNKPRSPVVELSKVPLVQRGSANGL
For the compound `COc1cc2c(-c3ccc4c(c3)OCO4)c(-c3ccsc3)oc(=O)c2cc1OC`, the inhibition of aptamer binding is 0% (inactive).
Regarding `O=C(CN1CCN(S(=O)(=O)c2ccc(Cl)s2)CC1)NCc1ccc(Cl)cc1`, the inhibition of aptamer binding is 2% (inactive).
The figure for `CC(=O)c1ccc(N2CCN(C(=O)c3ccc4nc[nH]c4c3)CC2)cc1` is 66% (active); for `COc1ccc(CNc2nc(NCc3ccc(OC)cc3)c3ncn(C4CCCC4)c3n2)cc1` it is 0% (inactive).
As for `COc1cc(/C=N/NC(=O)c2ccc(N3CCCC3=O)cc2)ccc1O`, the inhibition of aptamer binding was 49% (active).
With `CC1CCN(C(=S)NC2CC3CCC2C3)CC1` (stereo not drawn), the inhibition of aptamer binding was 67% (active).
In the case of `Cc1ccccc1NC(=O)c1cnn(-c2ccccc2)c1NC(=O)c1ccco1` it was 3% (inactive); in that of `COc1ccc(CN2CCN(Cc3cn(C)nc3-c3ccccc3)CC2CCO)c(C)c1C` (stereo not drawn), 0% (inactive); in that of `CC(C)(C)OC(=O)N/N=C/c1ccc(C(=O)O)cc1`, 0% (inactive).
The figure for `O=C(Nc1ccc(-c2nnc(-c3ccccc3)o2)cc1)c1ccc(Br)o1` is 92% (active); for `COc1ccc(C(=O)CCC(=O)Nc2ccc(Cl)cc2)cc1` it is 1% (inactive); for `CC1CCN(CC(O)COc2ccc(C(=O)c3ccccc3)cc2)CC1` (stereo not drawn) it is 0% (inactive).
Turning to `O=C(C1CCC1)N1CCN(S(=O)(=O)c2ccc([N+](=O)[O-])cc2)CC1`, the inhibition of aptamer binding is 1% (inactive).
`OCCC1CN(Cc2ccc(Oc3ncccn3)cc2)CCN1CCc1ccccc1` (stereo not drawn): the inhibition of aptamer binding is 0% (inactive).
In the case of `CCN(CC(=O)NCc1ccc(Cl)cc1)C(=O)c1c(C)noc1C` it was 0% (inactive).
On to `CS(=O)(=O)N1CCN(c2ccc(C(=O)NC3C4CC5CC(C4)CC3C5)cc2[N+](=O)[O-])CC1` (stereo not drawn), for which the inhibition of aptamer binding was 0% (inactive).
The figure for `CN(CCC#N)c1ncnc2scc(-c3ccccc3)c12` is 3% (inactive).
As for `CCOC(=O)c1ccc(S(=O)(=O)N(CCO)Cc2cc3cc(OC)c(OC)cc3[nH]c2=O)cc1`, the inhibition of aptamer binding is 0% (inactive).
For the compound `CC1=NCCN1S(=O)(=O)c1ccc(Br)c(C)c1`, the inhibition of aptamer binding was 8% (inactive).
As for `Cc1ccccc1-c1nnn(CC(=O)c2ccc(S(=O)(=O)N3CCCC3)cc2)n1`, the inhibition of aptamer binding is 47% (active).
In the case of `O=C(NCc1cccc(Cl)c1)C1CCC(=O)N(C2CC2)C1` (stereo not drawn) it was 30% (inactive); in that of `CCOc1ccc(C(=O)NCCCN2CCCC2=O)cc1`, 2% (inactive); in that of `CC(NC(=O)c1ccc(N2CCNCC2)c([N+](=O)[O-])c1)C12CC3CC(CC(C3)C1)C2` (stereo not drawn), 0% (inactive).
For the compound `OC(COc1ccc(Br)cc1)CN1CCCC1` (stereo not drawn), the inhibition of aptamer binding is 0% (inactive).
With `COc1nc(NC2CCCCC2)nc(N2CCCCCC2)n1`, the inhibition of aptamer binding was 1% (inactive).
`CO/N=C(\C(=O)N[C@@H]1C(=O)N2C(C(=O)O)=C(COC(C)=O)CS[C@H]12)c1csc(N)n1` (stereo in doubt): the inhibition of aptamer binding was 0% (inactive) and 38% (inactive) and 1% (inactive).
In the case of `Cc1nc(Nc2ccccc2F)c2nnn(Cc3ccccc3Cl)c2n1` it was 47% (active); in that of `Cc1ccc(Nc2nc(N)nc(CN3CCN(Cc4ccccc4)CC3)n2)cc1Cl`, 1% (inactive).
In the case of `Cc1ccc(S(=O)(=O)C2(S(=O)(=O)c3ccc(C)cc3)CCCC2)cc1` it was 0% (inactive); in that of `Cc1ccc(S(=O)(=O)N2CCN(CC(=O)N/N=C/c3cc([N+](=O)[O-])ccc3Cl)CC2)cc1`, 0% (inactive).
In the case of `CC(Sc1nncn1C)C(=O)Nc1cc(C(F)(F)F)ccc1N1CCOCC1` (stereo not drawn), the inhibition of aptamer binding was 0% (inactive).
In the case of `COc1ccc(-c2ocnc2C(=O)Nc2ccc3c(c2)CCC3)cc1` it was 8% (inactive); in that of `CC(=O)c1ccc(OCC(O)CN2CCN(S(=O)(=O)c3cccc(Br)c3)CC2)cc1` (stereo not drawn), 88% (active); in that of `COc1ccc(S(=O)(=O)N2CN(CCc3ccc(OC)c(OC)c3)c3nc4ccccc4nc32)cc1`, 3% (inactive).
Take `C/C=C(/C)C(=O)Nc1cccc(C2=NOC3(C2)C[C@@H](C(N)=O)N(C(=O)C2(C)CC2)C3)c1` (stereo partly drawn): the inhibition of aptamer binding was 1% (inactive).
Regarding `Cc1nn2cc(-c3ccc(Cl)cc3)cnc2c1Br`, the inhibition of aptamer binding is 4% (inactive).
Turning to `Cc1ccc(-c2nc(CS(=O)CC(=O)NC3CCCC3)c(C)o2)cc1` (stereo not drawn), the inhibition of aptamer binding was 0% (inactive).
As for `C1=C(CCNc2ncnc3c2cnn3-c2ccccc2)CCCC1`, the inhibition of aptamer binding was 0% (inactive).
For the compound `COc1ccccc1CNC(=O)c1ccc(CS(=O)(=O)c2ccccc2)o1`, the inhibition of aptamer binding was 0% (inactive).
The figure for `CCN1CCN(CC(=O)Nc2sc3c(c2C#N)CCC3)CC1` is 0% (inactive).
In the case of `O=C(C1CCCN(S(=O)(=O)c2ccc([N+](=O)[O-])cc2)C1)N1CCCCC1` (stereo not drawn) it was 53% (active).
In the case of `COc1ccc(Nc2nc(=O)[nH]nc2C)cc1` it was 4% (inactive); in that of `O=C(O)C1CCN(C(=O)OCc2ccccc2)CC1`, 0% (inactive).
As for `O=C(CCC(=O)N/N=C/c1ccc(Br)o1)N/N=C/c1ccc(Br)o1`, the inhibition of aptamer binding was 13% (inactive).
In the case of `NC(=O)C1CCN(C(=O)c2ccc3c(=O)n(Cc4cccc(Br)c4)c(=S)[nH]c3c2)CC1` it was 69% (active).
In the case of `COc1ccc(C(=O)NCCSc2ccccc2C)cc1`, the inhibition of aptamer binding is 0% (inactive).
On to `S=C(Nc1cccnc1)Nc1ccccn1`, for which the inhibition of aptamer binding was 1% (inactive).
On to `O=c1ccc2c(-c3ccccc3S(=O)(=O)O)c3ccc(O)c(O)c3oc-2c1O`, for which the inhibition of aptamer binding was 75% (active).
As for `O=C(CCc1n[nH]c(=O)[nH]c1=O)N/N=C/c1ccc(Br)o1`, the inhibition of aptamer binding was 0% (inactive).
In the case of `O=C(CSc1nc2ccccc2c(=O)n1-c1ccc(F)cc1)NC1CC1` it was 0% (inactive).
With `CONC(=O)c1cc(OCC(F)(F)F)ccc1OCC(F)(F)F`, the inhibition of aptamer binding is 0% (inactive).
On to `CCOc1ccc(-n2c(SCC(=O)Nc3ccc(OC)cc3)nc3sc4c(c3c2=O)CCN(C)C4)cc1`, for which the inhibition of aptamer binding is 0% (inactive).
The figure for `O=C(CSc1ccccc1)Nc1cccc(S(=O)(=O)N2CCOCC2)c1` is 2% (inactive); for `CCC(=O)c1ccc(OCC(=O)OCC(=O)N2CCc3ccccc3C2)cc1` it is 3% (inactive).
The figure for `CCOc1ccccc1C(=O)NCc1ccco1` is 50% (active); for `O=C(c1ccccc1)c1ccc(C(=O)N2CCN(c3ccccc3)CC2)cc1` it is 1% (inactive).
Take `CC(C)CN(C(=O)c1ccc2c(c1)OCO2)C1CCS(=O)(=O)C1` (stereo not drawn): the inhibition of aptamer binding is 2% (inactive).
For `O=C(Nc1ccccc1)Nc1ccc(C(F)(F)F)cn1`, the inhibition of aptamer binding is 0% (inactive).
The figure for `COc1ccccc1OCCNC(=O)c1cc([N+](=O)[O-])cc([N+](=O)[O-])c1` is 0% (inactive); for `COc1cc(C(=O)OCC(=O)N(CC(C)C)C2CCS(=O)(=O)C2)ccc1OCC(C)C` (stereo not drawn) it is 100% (active).
The figure for `CC(C)CN(C(=O)COC(=O)c1ccc2ccccc2c1)c1c(N)n(Cc2ccccc2)c(=O)[nH]c1=O` is 0% (inactive); for `Cc1ccc(C)c(NC(=O)C2CC(=O)N(C(C)C)C2)c1` (stereo not drawn) it is 2% (inactive); for `O=C(Nc1nnc(-c2ccco2)o1)c1ccc(S(=O)(=O)N2CCOCC2)cc1` it is 0% (inactive).
The figure for `COc1ccccc1C(=O)N(Cc1ccc(C)o1)C1CCS(=O)(=O)C1` (stereo not drawn) is 43% (active); for `COc1ccc(C2C(C#N)=C(N)Oc3cc(N)ccc32)cc1OC` (stereo not drawn) it is 0% (inactive).
Consider `COc1ccc(C2CC(c3ccc([N+](=O)[O-])cc3)=NN2C(C)=O)cc1` (stereo not drawn), for which the inhibition of aptamer binding was 0% (inactive).
In the case of `O=C(COC(=O)c1ccc(F)cc1F)Nc1ncccn1` it was 60% (active).
In the case of `CC(C)CN(C(=O)c1cccc(S(=O)(=O)N2CCCCC2)c1)C1CCS(=O)(=O)C1` (stereo not drawn), the inhibition of aptamer binding is 92% (active).
In the case of `COc1ccccc1S(=O)(=O)c1c(C)cc(C)[nH]c1=O` it was 1% (inactive); in that of `CS(=O)(=O)c1ccc(-c2nnn(CC(=O)Nc3ccc4c(c3)OCCO4)n2)cc1`, 0% (inactive); in that of `C=CC1=C(C(=O)O)N2C(=O)[C@@H](NC(=O)/C(=N\OCC(=O)O)c3csc(N)n3)[C@H]2SC1`, 66% (active).
In the case of `NC(=O)CC(NC(=O)Cc1cccc2ccccc12)c1ccc(NCc2cc(F)ccc2F)c([N+](=O)[O-])c1` (stereo not drawn) it was 1% (inactive); in that of `CCOc1cc(NC(=S)NCc2ccco2)c(OCC)cc1NC(=O)c1ccco1`, 0% (inactive).
In the case of `Fc1ccccc1Cc1ccc(Cl)nn1` it was 0% (inactive).
As to `O=C(COC(=O)c1ccc(O)cc1O)c1ccc2c(c1)OCCO2`, the inhibition of aptamer binding is 44% (active).
The figure for `CC(OC(=O)/C=C/c1ccccc1)C(=O)NC1CCCCC1C` (stereo not drawn) is 0% (inactive); for `Cc1ccn2cc(C(=O)NC3CCN(Cc4ccccc4)CC3)nc2c1` it is 0% (inactive); for `COc1ccccc1NC(=O)COc1ccc(C(=O)OCC(=O)N(C(C)C)C(C)C)cc1OC` it is 0% (inactive).
In the case of `O=C(COc1ccccc1)NCCc1nc2ccccc2[nH]1` it was 59% (active); in that of `O=C1CCCCC1Sc1ccc(Cl)cc1[N+](=O)[O-]` (stereo not drawn), 1% (inactive); in that of `Cc1cccc2nc(CNc3ccc(F)cc3)cn12`, 2% (inactive).
Take `CCn1cnc2scc(-c3ccc(C)c(C)c3)c2c1=O`: the inhibition of aptamer binding was 0% (inactive).
On to `CC1O[C@H](OC2C(COC3OC(CO)C(O)[C@H](O)C3O)OC(OC3CC[C@]4(C)C(CC[C@@]5(C)[C@@H]4C=C[C@]46OC[C@@]7(CCC(C)(C)C[C@H]74)C(O)C[C@@]56C)C3(C)C)C(O)C2O)C(O)C(O)C1O` (stereo partly drawn), for which the inhibition of aptamer binding is 0% (inactive).
In the case of `COC(=O)N/N=C/c1ccc(-c2ccc(Cl)c(Cl)c2)o1` it was 0% (inactive).
In the case of `COCCn1c(SCC(=O)c2[nH]c(C)c(C(C)=O)c2C)nc2ccccc2c1=O` it was 0% (inactive); in that of `C/C=C\C=C\C(=O)N1CC2(CC(c3cccc(NC(=O)/C(C)=C\C)c3)=NO2)C[C@H]1C(N)=O` (stereo partly drawn), 1% (inactive).
Turning to `Cc1ccc2c(c1)C1CN(C)CCC1N2S(=O)(=O)c1ccc(Oc2ccc([N+](=O)[O-])cc2)cc1` (stereo not drawn), the inhibition of aptamer binding is 0% (inactive).
In the case of `CC(=O)N1CC[n+]2c(-c3ccc([N+](=O)[O-])cc3)csc21` it was 92% (active); in that of `COc1cc(/C=N/NC(=O)c2cc(C)n(-c3ccc(F)cc3)c2C)cc(OC)c1O`, 0% (inactive).
The figure for `O=C1CCCC2=C1C(c1cccs1)CC(=O)N2c1ccc(F)cc1` (stereo not drawn) is 0% (inactive); for `CCc1nn(CCCN2CCN(c3cccc(Cl)c3)CC2)c(=O)n1CCOc1ccccc1` it is 43% (active) and 0% (inactive); for `O=C(Oc1ccc2c(c1)CCC2)N1CCOCC1` it is 0% (inactive).
In the case of `CCc1ccc2oc(=O)cc(CN3CCCCC3C)c2c1` (stereo not drawn) it was 0% (inactive).
